Screening results: PubChem, Buhrlage Lab, Dana-Farber Cancer Institute and Novartis Institutes for BioMedical Research (Cambridge, Mass)
OTUD3 inh: blocks human OTUD3 ubiquitin-rhodamine cleavage; Q5T2D3; purified OTUD3, Ub-rhodamine fluorescence, 2 h; inhibition, % at 25 µM; actives 0.7% (n = 47,000); AID 1645858
USP30 block: human USP30 deubiquitinase inhibition. Q70CQ3. purified USP30, Ub-rhodamine cleavage fluorescence. actives 5.3% (n = 47,000). inhibition, % at 25 µM
Target sequence (Q70CQ3 whole entry, looked up): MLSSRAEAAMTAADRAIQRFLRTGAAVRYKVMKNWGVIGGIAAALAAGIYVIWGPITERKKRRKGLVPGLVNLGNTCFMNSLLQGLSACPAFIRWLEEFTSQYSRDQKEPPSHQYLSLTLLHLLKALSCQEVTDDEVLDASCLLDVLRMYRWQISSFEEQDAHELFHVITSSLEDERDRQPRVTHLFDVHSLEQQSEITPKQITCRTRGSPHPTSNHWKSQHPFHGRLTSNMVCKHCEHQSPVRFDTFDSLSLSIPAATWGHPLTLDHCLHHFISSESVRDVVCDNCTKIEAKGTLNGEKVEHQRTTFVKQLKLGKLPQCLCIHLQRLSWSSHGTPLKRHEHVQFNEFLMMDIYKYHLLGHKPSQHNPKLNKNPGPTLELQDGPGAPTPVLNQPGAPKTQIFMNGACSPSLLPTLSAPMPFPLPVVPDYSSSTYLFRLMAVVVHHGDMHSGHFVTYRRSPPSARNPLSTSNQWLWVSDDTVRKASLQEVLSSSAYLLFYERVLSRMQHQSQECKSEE
USP28 inh: human USP28 deubiquitinase inhibition; Q96RU2; purified USP28, Ub-rhodamine cleavage fluorescence, 30 min; inhibition, % at 25 µM; actives 3% (n = 47,000)
USP17 block: blocks human USP17 ubiquitin-rhodamine cleavage | AID 1645855 | actives 6.5% (n = 47,000) | purified USP17, Ub-rhodamine cleavage fluorescence, 3 h | inhibition, % at 50 µM | A8MUK1
An asterisk follows results filed as active; . = not tested or not shown. This is a sample that favours compounds with a hit; in the whole collection about 12% have one here. Rule as the data show it: active = inhibition above about 30%; inactive = the rest.

SMILES	OTUD3 inh	USP30 block	USP28 inh	USP17 block
Cc1cccc(C(=O)N2CCc3cc(-c4nc(NC(=O)CN5CCc6ccccc6C5)sc4C)ccc32)c1	11	12	20	66*
Cc1cc(=O)n(CC(=O)Nc2ccccc2)c(-c2ccc(F)cc2)n1	8	11	5	19
CCOc1ccccc1NS(=O)(=O)c1ccc2c(c1)CCCC(=O)N2	2	12	6	1
CN(Cc1ccccc1F)C(=O)c1ccc(-c2ccccc2F)o1	6	0	18	.
COc1nc(OC)nc(N2CCC(NC(=O)C(Cc3ccc(C)cc3)NC(C)=O)CC2)n1 (stereo unspecified)	3	34*	7	20
Cc1nn(CC(=O)NCC2CCCO2)c(C)c1S(=O)(=O)N1CCc2ccccc21 (stereo unspecified)	3	12	3	18
O=C1CC(C(=O)Nc2ccccc2F)n2ncc(-c3ccccc3)c2N1 (stereo unspecified)	9	8	18	44*
O=C(CCc1nnc2ccc(N3CCOCC3)nn12)NC1CCCCC1	6	12	14	15
CC(OC(=O)c1cc(S(=O)(=O)Nc2ccccc2F)ccc1Cl)C(=O)Nc1ccc([N+](=O)[O-])cc1C(F)(F)F (stereo unspecified)	5	-8	15	10
O=C(Nc1nc2c(s1)CN(C(=O)c1cc(-c3ccco3)on1)CC2)C1CC1	10	-83	4	35*
CCc1ccc(Nc2nc3ccncc3n(Cc3ccccc3)c2=O)cc1	2	6	-9	-5
CC(C)S(=O)(=O)N1C[C@H]2NCc3ccccc3[C@@H]2C1	4	8	7	0
Cc1ccc(-n2c(-c3ccccc3)cn3c4c(=O)[nH]c(=O)n(C)c4nc23)cc1C	0	-44	5	78*
COc1ccc(-c2cn3c4c(=O)n(C)c(=O)n(C)c4nc3n2CCc2ccccc2)cc1OC	4	21	3	6
COc1cccc(-c2ocnc2C(=O)Nc2cc(C)ccc2C)c1	1	0	-17	-8
COc1cc(Cl)ccc1C(=O)Nc1cccc(-n2cnnn2)c1C	12	47*	21	82*
CC(NC(=O)CNC(=O)c1ccc2c(c1)OCO2)c1cc2ccccc2o1 (stereo unspecified)	-3	3	14	42*
CC1=C(C(=O)Nc2ccccc2)C(c2cccnc2)n2c(nc3ccccc32)N1 (stereo unspecified)	8	18	17	45*
O=C(NCc1ccc(F)cc1F)c1nc(-c2cnccn2)no1	3	-3	3	-25
Cc1ncccc1C(=O)N1CCC(O)(Cn2c(C)cc3ccncc32)CC1	-7	-9	-11	-19
Cc1cc(C)n2c(Br)c(CN3CCN(c4ccccc4)CC3)nc2n1	-9	-4	-11	-16
Cc1ccc2c(c1)C(c1ccc(F)cc1)N(C(=O)COc1ccc3ccccc3c1)CC(=O)N2 (stereo unspecified)	-6	-21	-11	-10
COC(=O)c1sc2cc([N+](=O)[O-])sc2c1NC(C)=O	-2	2	-1	-15
COC1=C2C[C@@H](C)C[C@H](OC)[C@H](O)[C@@H](C)/C=C(\C)[C@@H](OC(N)=O)[C@H](OC)/C=C\C=C(/C)C(=O)NC(=CC1=O)C2=O	-4	-34	-3	-20
CC1(C)CC(=O)C2=C(C1)Nc1ccccc1N(C(=O)C(F)(F)F)C2c1cccs1 (stereo unspecified)	3	-38	10	64*
SMILES	OTUD3 inh	USP30 block	USP28 inh	USP17 block
O=C1NC(=O)/C(=C/c2ccc(OC(=O)c3ccc(Cl)cc3Cl)cc2)N1	21	62*	31*	38*
O=S(=O)(c1cccnc1)N1C[C@H]2CC(OCc3ccccc3)C[C@H]2C1 (stereo partly specified)	10	8	5	2
CCCn1c(=O)n(CC(=O)c2ccccc2F)c2c(C(N)=O)nc(-c3ccco3)nc21	9	-96	4	62*
CCOC(=O)c1ccc(NC(=O)CSc2nnc(CNC(=O)c3ccc(OC)cc3)o2)cc1	0	35*	4	33*
COc1ccc(CN2C[C@H]3CC[C@@]4(N=C(c5ccccc5)NC4=O)[C@H]3C2)cc1	4	12	0	0
Cc1nn(-c2ccccc2)c(OC(=O)c2ccco2)c1S(=O)(=O)c1ccccc1	-11	-13	-11	-40
CCN(CC)c1ccc(C(=O)CN2CCC(S(=O)(=O)c3ccc(C)cc3)CC2)cc1	-16	-55	-16	4
O=C1COC2(CCN(C(=O)N3CCCC3)CC2)CN1Cc1ccccc1	16	34*	24	-24
Cc1cccc(OCC(=O)Nc2nc3c(s2)CN(S(=O)(=O)c2ccccc2)CC3)c1	-9	18	9	5
Cn1c2ccccc2c(=O)c2c(=O)n(Cc3ccccc3)c(-c3ccccc3F)nc21	-15	-15	0	66*
O=C(CN1CCN(S(=O)(=O)c2ccc3c(c2)OCCCO3)CC1)N1CCCc2ccccc21	1	12	1	-2
COc1ccccc1NC(=O)CSc1nc(C)nc2c1oc1ccccc12	15	35*	18	26
Cn1cc(-c2noc(Cc3cccc(C(F)(F)F)c3)n2)ccc1=O	7	18	79*	9
COc1ccc2nc(-c3ccc(NC(=O)c4cccc(OC)c4OC)cc3)cn2n1	-21	-28	-3	81*
Cc1ccc(C)c(Nc2cc(C)nc3nc(-c4ccco4)nn23)c1	13	-15	14	58*
CC(C)(C)OC(=O)N1CCC[C@H]1C(=O)N1CCC(C(=O)N[C@@H](CC(N)=O)C(=O)O)(c2ccccc2)CC1	9	32*	11	12
Cc1cccc(NC(=O)CSc2ccc(-n3cnc(-c4ccccc4)c3)nn2)c1	2	61*	13	20
Cn1ncc2c(=O)n(Cc3cccc(Cl)c3)cnc21	12	26	65*	10
COc1ncccc1CN1Cc2ccnn2CC(c2nc(C)no2)C1 (stereo unspecified)	-4	-6	-2	-13
COc1ccc(CN2C(=O)N[C@@H](CCC(=O)Nc3cccc(OC)c3)C2=O)cc1	11	4	9	45*
CC(=O)N1CCCC(c2nc(C)cc(-c3cc(F)ccc3C(=O)O)n2)C1 (stereo unspecified)	8	64*	7	7
CN1[C@@H](CCC(=O)N2CCOCC2)CNC(=O)[C@@H]2[C@H]1CCN2Cc1ccc(F)cc1	7	1	18	-72
Cn1c(SCC(=O)NCc2ccccc2)nnc1-c1cc2ccccc2o1	11	-22	0	18
O=C(c1cccc(F)c1)N1C[C@H](OCc2cccnc2)[C@H]2COC[C@H]21	-3	0	-7	-14
Cc1ccc2cc(NC(=O)CC(CC(=O)O)c3ccccc3)ccc2n1 (stereo unspecified)	-27	.	.	53*
CCN(Cc1ccccc1)S(=O)(=O)c1ccc(C(=O)Nc2ccc(S(N)(=O)=O)cc2)cc1	-10	-3	5	33*
COc1ccc(-c2cc(C(=O)Nc3ccccc3F)on2)cc1	0	0	2	42*
O=C(Nc1ccccc1C(=O)NC1CCSC1)c1ccc([N+](=O)[O-])cc1 (stereo unspecified)	17	45*	9	46*
